Inconclusive results are not listed. The source made the active and inactive calls. Calls come from the whole dose curve; as a rule, active = well fitted inhibition curve with a large enough effect; inconclusive = small, poorly fitted or top-dose-only effect; inactive = flat fitted curve, though single readings scatter.

Experiment in all cases: qHTS profiling for inhibitors of Plasmodium falciparum proliferation (AID 504749); note: nearly all actives have a fitted effect of over 60% in size
Common to all, as to settings: P. falciparum in erythrocytes, SYBR Green DNA, 72 h; series mostly up to 12.8 µM

The test system of one assay is CP194. In short, it runs like this:
(§1)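 Quantitative HTS: compounds pinned into medium, infected erythrocytes added (0.3% parasitemia, 2.5% hematocrit), 72 h culture at 37 C under 5% CO2. Saponin/Triton lysis with SYBR Green I, overnight RT, then fluorescence read.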

The subject of the next assay is CP201. Summed up: as §1
The subject of a further assay is CP203. Summed up:
as §1

In a further assay the test system is CP211. Summed up:
as §1

The next assay deals with CP215. Summed up:
as §1

The next assay has as its system CP266. In short, it runs like this: as §1
The subject of a further assay is CP286. In short, it runs like this:
as §1

For the next assay, the system named is CP297. In short, it runs like this: as §1
Another assay has as its system CP315. In short, it runs like this:
as §1

A further assay deals with CP329. In short, it runs like this: as §1
The subject of the next assay is TAB165. Summed up:
as §1

Another assay concerns AA1029. In short, it runs like this: as §1
In another assay the test system is AS120. Summed up: as §1
For a further assay, the system named is CP185. Summed up:
as §1

A further assay concerns CP252. Summed up:
as §1

The next assay deals with CP269. In short, it runs like this: as §1
The next assay deals with DIV17. In short, it runs like this:
as §1

For a further assay, the system named is ECU. Summed up: as §1
Another assay relates to TAB113. In short, it runs like this: as §1
The next assay deals with DIV30. Summed up: as §1
Potency is the fitted concentration of half-maximal effect.

For the compound `CCC(=O)O[C@@]1(C(=O)SCF)[C@@H](C)C[C@H]2[C@@H]3C[C@@H](F)C4=CC(=O)C=C[C@@]4(C)[C@]3(F)[C@@H](O)C[C@]21C`, the Potency entry in the assay with CP194, in the assay on CP201, in the assay with CP203, with CP211, in the assay on CP215 and in the assay on CP266 was “inactive” each time. For the same compound, the Potency entry in the assay with CP286, in the assay with CP297, in the assay with CP315 and in the assay with CP329 was “inactive” in each case. Further, in the assay on TAB165, the Potency was 3.16 µM (active).
Turning to `Cc1ccc(S(=O)(=O)NC(=O)NN2C[C@H]3CCC[C@@H]3C2)cc1`, the Potency entry in the assay on AA1029, with AS120, with CP185, in the assay on CP194, in the assay with CP201 and in the assay with CP203 was “inactive” in each case. For the same compound, the Potency result in the assay with CP211, in the assay on CP215, in the assay with CP252, in the assay on CP266, in the assay with CP269 and in the assay on CP286 was “inactive” each time. For the same compound, the Potency result in the assay with CP297, with CP315, with CP329, with DIV17, in the assay on ECU and in the assay with TAB113 was “inactive” each time. Also, the Potency result in the assay on TAB165 is “inactive”.
Regarding `Clc1ccc([C@H](Cn2ccnc2)OCc2csc3c(Cl)cccc23)c(Cl)c1`, the Potency with AS120 was 2.51 µM (active); with CP203, 5.73 µM (active); with CP297, 6.42 µM (active); with DIV17, 7.21 µM (active); in the assay with DIV30 it was 5.1 µM (active); in the assay on ECU, 3.98 µM (active). The Potency with TAB165 is 2.24 µM (active). Further, the Potency entry in the assay on CP266 was “inactive”.
As to `NC(=O)c1cc[n+](CC2=C(C(=O)[O-])N3C(=O)[C@@H](NC(=O)Cc4cccs4)[C@@H]3SC2)cc1`, the Potency entry with AA1029, in the assay with AS120, in the assay with CP185, with CP194, with CP201 and with CP211 was “inactive” each time. The Potency result with CP215, with CP252, with CP266, in the assay with CP269, with CP286 and in the assay with CP297 was “inactive” each time. The Potency entry in the assay with CP315, with CP329, in the assay with DIV17, in the assay with DIV30, in the assay with ECU and in the assay on TAB113 was “inactive” throughout. In the assay with TAB165, the Potency result is “inactive”.
With `C[C@@]12CC[C@H]3[C@@H](CCC4=CC(=O)CC[C@]43C)[C@H]1CC[C@H]2C(=O)CO`, the Potency result in the assay on AA1029, in the assay with CP185, in the assay on CP194, with CP201, in the assay on CP211 and with CP215 was “inactive” each time. In addition, the Potency entry with CP252, in the assay on CP266, in the assay on CP269, with CP286, with CP297 and in the assay with CP315 was “inactive” throughout. For the same compound, the Potency result with CP329, in the assay on DIV17 and in the assay on DIV30 was “inactive” in each case.
On to `CCCC[C@H](CC)CN1CN(C[C@@H](CC)CCCC)CC(C)(N)C1`, for which the Potency entry in the assay on AA1029, with AS120, in the assay with CP185, with CP194, in the assay with CP201 and with CP203 was “inactive” each time. Besides, the Potency entry in the assay with CP211, in the assay on CP215, in the assay on CP252, in the assay on CP266, in the assay with CP269 and in the assay with CP297 was “inactive” in each case. Besides, the Potency entry in the assay with CP315, in the assay on CP329, in the assay on DIV17, in the assay on DIV30, in the assay with ECU and in the assay on TAB113 was “inactive” throughout. The Potency entry in the assay with TAB165 was “inactive”.
In the case of `COc1c(O[C@H]2O[C@@H](CO)[C@@H](O)[C@@H](O)[C@@H]2O)cc2c(c1OC)-c1ccc(SC)c(=O)cc1[C@H](NC(C)=O)CC2`, the Potency entry with AA1029, with AS120, in the assay with CP185, with CP194, in the assay on CP201 and in the assay with CP203 was “inactive” each time. The Potency entry in the assay on CP211, in the assay with CP215, in the assay with CP252, with CP266, in the assay with CP269 and in the assay on CP286 was “inactive” each time. The Potency result with CP297, with CP315, in the assay on CP329, in the assay with DIV17, with DIV30 and with ECU was “inactive” throughout. For the same compound, the Potency result in the assay on TAB113 and with TAB165 was “inactive” each time.
Regarding `NCc1ccccc1CC(=O)N[C@@H]1C(=O)N2C(C(=O)O)=C(CSc3nnnn3CC(=O)O)CS[C@@H]12`, the Potency entry with AA1029, in the assay on AS120, with CP185, in the assay with CP194, with CP201 and in the assay on CP203 was “inactive” throughout. Further, the Potency result with CP211, in the assay on CP215, in the assay with CP252, with CP266, in the assay on CP269 and in the assay with CP286 was “inactive” throughout. Further, the Potency entry in the assay with CP297, in the assay with CP315, in the assay on CP329, in the assay on DIV17, in the assay on ECU and with TAB113 was “inactive” each time. Moreover, the Potency result in the assay with TAB165 is “inactive”.
With `C=CC1=C(C(=O)O)N2C(=O)[C@@H](NC(=O)/C(=N\OCC(=O)O)c3csc(N)n3)[C@@H]2SC1`, the Potency entry in the assay with AA1029, in the assay with AS120, in the assay with CP185, in the assay with CP194, in the assay on CP201 and with CP203 was “inactive” throughout. The Potency entry in the assay with CP211, in the assay on CP215, in the assay on CP252, with CP266, in the assay on CP269 and with CP286 was “inactive” each time. Besides, the Potency entry with CP297, with CP315, with CP329, with DIV17, in the assay on DIV30 and with ECU was “inactive” throughout. Besides, the Potency entry in the assay on TAB113 and in the assay on TAB165 was “inactive” throughout.
Regarding `C[C@H](N[C@@H](C)COc1ccccc1)[C@H](O)c1ccc(O)cc1`, the Potency result with AA1029, with AS120, in the assay on CP185, with CP194, with CP201 and with CP211 was “inactive” throughout. For the same compound, the Potency entry in the assay with CP215, in the assay on CP252, in the assay on CP269, in the assay on CP286, in the assay on CP315 and with CP329 was “inactive” throughout. The Potency entry with DIV30, with ECU, in the assay on TAB113 and in the assay with TAB165 was “inactive” in each case.
As to `CC(C)NC[C@H]1CCc2cc(CO)c([N+](=O)[O-])cc2N1`, the Potency entry in the assay on AA1029, in the assay on AS120, in the assay with CP185, with CP194, in the assay on CP201 and in the assay on CP203 was “inactive” in each case. In addition, the Potency entry in the assay on CP215, in the assay with CP252, with CP266, in the assay with CP269, in the assay with CP286 and in the assay on CP297 was “inactive” throughout. The Potency entry with CP315, in the assay on CP329, in the assay on DIV17, with DIV30, with ECU and in the assay with TAB113 was “inactive” in each case. Also, the Potency entry in the assay on TAB165 was “inactive”.
In the case of `CCOC(=O)O[C@]1(C(=O)COC(=O)CC)CC[C@@H]2[C@@H]3CCC4=CC(=O)C=C[C@@]4(C)[C@H]3[C@H](O)C[C@]21C`, the Potency entry in the assay on AA1029, with AS120, in the assay on CP185, in the assay with CP194, with CP201 and in the assay with CP203 was “inactive” throughout. In addition, the Potency entry with CP211, in the assay on CP215, in the assay with CP252, with CP266, with CP269 and in the assay on CP286 was “inactive” throughout. The Potency result in the assay on CP297, in the assay on CP315, with CP329, in the assay with DIV17, with DIV30 and with ECU was “inactive” throughout. In addition, the Potency result with TAB113 and with TAB165 was “inactive” each time.
In the case of `OCCN1CCN(CCC=C2c3ccccc3Sc3ccc(Cl)cc32)CC1`, the Potency result in the assay on CP203, in the assay with CP266, in the assay with CP297 and in the assay with TAB113 was “inactive” throughout. The Potency in the assay on CP286 is 3.55 µM (active).

The values are drawn from PubChem BioAssay (NCATS).
